hgDAF-12 ag: agonists of H. glycines DAF-12 nuclear receptor; HEK293 GAL4-hgDAF12 UAS-luciferase reporter, agonist luminescence; normalized to butyrate control; activation, % at 6.8 µM; 1.8% of 370,000 active;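 active = activation above a cutoff set at the mean of all screened compounds plus 3 SD, cut at about 10% in these data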
ssDAF-12 act: activates DAF-12 receptor from parasite S. stercoralis; HEK293 ssDAF-12/GRIP1 lit1-tk-luc reporter, luminescence; % of 3 µM dafachronic acid response; activation, % at 6.8 µM; 1% of 370,000 active;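 active = activation above the mean over all tested compounds plus 3 SD, cut at about 0.9% in these data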
hcDAF-12 act: activators of H. contortus DAF-12 nuclear receptor; HEK293 hcDAF-12 lit1-tk-luc reporter, luminescence; 0% DMSO, 100% Δ7-dafachronic acid; activation, % at 6.8 µM; 1.4% of 370,000 active;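 active = activation above the mean of all tested compounds plus 3 SD, cut at about 5.5% in these data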
DAX1 StAR inh: inhibitors of DAX1 repression of SF-1 activated StAR promoter. HEK293T StAR-luciferase reporter, SF-1/DAX-1 repression relief. inhibition, % at 6.8 µM. AID 652010. 1.1% of 370,000 active;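 active = inhibition above the mean over all tested compounds plus 3 SD, cut at about 3.6% in these data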;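 also: higher inhibition means more luminescence from relief of DAX-1 repression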
SMARCA2 activ: increases SMARCA2 function in MMTV reporter cells; MG213 cells, MMTV-luciferase reporter, dexamethasone, overnight; activation, % at 9.1 µM; 1% of 370,000 active; AID 652017; in the data active = activation above about 7.8%
Hits are given with their value. Most compounds without a hit are left out; they make up all but 4.2% or so of the library.

Results for COC(=O)C[C@@H]1C=C[C@@H](NC(=O)CN(C)C)[C@@H](CO)O1 ?
hgDAF-12 ag: inactive; ssDAF-12 act: inactive; hcDAF-12 act: inactive; DAX1 StAR inh: inactive; SMARCA2 activ: inactive

How did COC(=O)C1CN(CCc2ccccc2)CCS(=O)(=O)N1Cc1ccc(Cl)cc1 (stereo not drawn) do in these assays?
hgDAF-12 ag: inactive; ssDAF-12 act: inactive; hcDAF-12 act: inactive; DAX1 StAR inh: inactive; SMARCA2 activ: inactive

What do the screens show for `COc1cccc(C(=O)Nc2ccc(Oc3nnc(-c4ccccc4)c4ccccc34)cc2)c1`?
hgDAF-12 ag: inactive; ssDAF-12 act: inactive; hcDAF-12 act: inactive; DAX1 StAR inh: inactive; SMARCA2 activ: inactive

Results for O=C(NCc1ccc(C(F)(F)F)cc1)O[C@H]1CC[C@@]23CCCN2C(=O)CCC[C@H]3C1 ?
hgDAF-12 ag: inactive; ssDAF-12 act: inactive; hcDAF-12 act: inactive

Results for Cc1ccc(NC2=CC(=O)CC(c3ccco3)C2)c(N)c1 (stereo not drawn) ?
hgDAF-12 ag: 10.6; ssDAF-12 act: 1.6; hcDAF-12 act: inactive; DAX1 StAR inh: inactive; SMARCA2 activ: inactive

What do the screens show for `COc1ccc(OCc2cc(C(=O)N(C)Cc3cc(C4CC4)n[nH]3)no2)c(Cl)c1`?
hgDAF-12 ag: inactive; ssDAF-12 act: inactive; hcDAF-12 act: inactive; DAX1 StAR inh: 4.2; SMARCA2 activ: inactive

What do the screens show for `Nc1ccc(Cl)c(-c2nc3ncccc3o2)c1`?
hgDAF-12 ag: inactive; ssDAF-12 act: inactive; hcDAF-12 act: inactive; DAX1 StAR inh: inactive; SMARCA2 activ: inactive

What do the screens show for `COc1ccc(CC(NC(C)=O)C(=O)NC2CCN(c3c4c(nc5ncnn35)CCC4)CC2)cc1` (stereo not drawn)?
hgDAF-12 ag: inactive; ssDAF-12 act: inactive; hcDAF-12 act: inactive; DAX1 StAR inh: inactive; SMARCA2 activ: inactive

What do the screens show for `COC(=O)[C@H](C(C)C)N(CCc1cn(Cc2ccc(C)cc2)nn1)S(=O)(=O)c1ccc(F)cc1Br`?
hgDAF-12 ag: inactive; ssDAF-12 act: inactive; hcDAF-12 act: inactive; DAX1 StAR inh: inactive; SMARCA2 activ: inactive

What do the screens show for `CCCCCCS(=O)[C@H]1CS(=O)(=O)C[C@@H]1S(=O)CCCCCC` (stereo partly drawn)?
hgDAF-12 ag: 17; ssDAF-12 act: inactive; hcDAF-12 act: inactive; DAX1 StAR inh: inactive; SMARCA2 activ: inactive

Results for CCCCCC1=CCC/C1=N\NC(=O)c1ccc2c(c1)OCO2 ?
hgDAF-12 ag: 11.6; ssDAF-12 act: inactive; hcDAF-12 act: inactive; DAX1 StAR inh: inactive; SMARCA2 activ: inactive

What do the screens show for `Cc1ccc(-n2nnnc2SCC(=O)NCC2(N3CCCCC3)CCCCC2)c(C)c1`?
hgDAF-12 ag: inactive; ssDAF-12 act: inactive; hcDAF-12 act: inactive; DAX1 StAR inh: 3.6; SMARCA2 activ: inactive

Results for OC(COc1ccccc1)CN1CCCC1 (stereo not drawn) ?
hgDAF-12 ag: inactive; ssDAF-12 act: inactive; hcDAF-12 act: inactive; DAX1 StAR inh: inactive; SMARCA2 activ: inactive

How did O=S1(=O)CC(N2CCCC2)CN1Cc1cn(Cc2ccc(C(F)(F)F)cc2)nn1 (stereo not drawn) do in these assays?
hgDAF-12 ag: inactive; ssDAF-12 act: inactive; hcDAF-12 act: inactive; DAX1 StAR inh: inactive; SMARCA2 activ: inactive

Results for O=S1(=O)CC(N2CCCC2)CN1C1CCCCC1 (stereo not drawn) ?
hgDAF-12 ag: inactive; ssDAF-12 act: inactive; hcDAF-12 act: inactive; DAX1 StAR inh: 4.3; SMARCA2 activ: inactive

Results for CCCCNC(=S)N/N=C/c1sccc1C ?
hgDAF-12 ag: 10.9; ssDAF-12 act: inactive; hcDAF-12 act: inactive; DAX1 StAR inh: inactive; SMARCA2 activ: inactive

Results for COc1ccc(CNc2ccccc2)cc1Br ?
hgDAF-12 ag: inactive; ssDAF-12 act: inactive; hcDAF-12 act: inactive; DAX1 StAR inh: inactive; SMARCA2 activ: inactive

What do the screens show for `O=Cc1coc([B-](F)(F)F)c1`?
hgDAF-12 ag: inactive; ssDAF-12 act: inactive; hcDAF-12 act: inactive; DAX1 StAR inh: inactive; SMARCA2 activ: inactive

How did O=C1OCC2=C1C(c1ccc(F)cc1)c1cc3c(cc1N2)OCO3 (stereo not drawn) do in these assays?
hgDAF-12 ag: inactive; ssDAF-12 act: inactive; hcDAF-12 act: inactive; DAX1 StAR inh: 4.2; SMARCA2 activ: inactive

Results for CCN1CCN(C(=O)c2cc(COc3ccc(C(C)=O)cc3OC)on2)CC1 ?
hgDAF-12 ag: 12; ssDAF-12 act: inactive; hcDAF-12 act: inactive; DAX1 StAR inh: inactive; SMARCA2 activ: inactive

Results for O=C(NCCc1cccs1)C1CC(c2ccccc2[N+](=O)[O-])=NO1 (stereo not drawn) ?
hgDAF-12 ag: inactive; ssDAF-12 act: inactive; hcDAF-12 act: 5.8; DAX1 StAR inh: inactive; SMARCA2 activ: inactive

What do the screens show for `Cc1ccc(NC(=O)c2sc3nc(CCl)[nH]c(=O)c3c2C)c(C)c1`?
hgDAF-12 ag: inactive; ssDAF-12 act: inactive; hcDAF-12 act: inactive; DAX1 StAR inh: 3.7; SMARCA2 activ: inactive

What do the screens show for `Cc1nc(/C=C/c2ccccc2)cc(/C=C/c2ccccc2)n1`?
hgDAF-12 ag: inactive; ssDAF-12 act: inactive; hcDAF-12 act: inactive; DAX1 StAR inh: inactive; SMARCA2 activ: inactive

What do the screens show for `O=C(c1cc(COc2ccc(F)cc2F)on1)N1CCSCC1`?
hgDAF-12 ag: 12; ssDAF-12 act: inactive; hcDAF-12 act: inactive; DAX1 StAR inh: inactive; SMARCA2 activ: inactive

What do the screens show for `COc1ccc(NC(=O)c2ccc3nc(C)c(N(C)C(=O)CCc4ccccc4)n3c2)cc1OC`?
hgDAF-12 ag: inactive; ssDAF-12 act: inactive; hcDAF-12 act: inactive; DAX1 StAR inh: inactive; SMARCA2 activ: inactive

What do the screens show for `Cc1ccc(C(=O)NC(=S)Nc2ccc(N3CCOCC3)cc2)c(C)c1`?
hgDAF-12 ag: inactive; ssDAF-12 act: inactive; hcDAF-12 act: inactive; DAX1 StAR inh: inactive; SMARCA2 activ: 7.9

Results for O=C(/C=C/c1cccs1)Nc1nc(-c2ccccc2)cs1 ?
hgDAF-12 ag: inactive; ssDAF-12 act: inactive; hcDAF-12 act: inactive; DAX1 StAR inh: inactive; SMARCA2 activ: inactive

Results for Cc1ccc(C(=O)N2CCC(Oc3cccnc3)CC2)cc1 ?
hgDAF-12 ag: inactive; ssDAF-12 act: inactive; hcDAF-12 act: inactive; DAX1 StAR inh: inactive; SMARCA2 activ: inactive

What do the screens show for `O=C1C=CC(=O)N1c1ccccc1N1C(=O)C=CC1=O`?
hgDAF-12 ag: inactive; ssDAF-12 act: inactive; hcDAF-12 act: inactive; DAX1 StAR inh: 4.0; SMARCA2 activ: inactive

How did CC(C)c1nnc(NC(=O)c2cccs2)s1 do in these assays?
hgDAF-12 ag: 11.6; ssDAF-12 act: inactive; hcDAF-12 act: inactive; DAX1 StAR inh: inactive; SMARCA2 activ: inactive

Results for CCCCn1nnnc1C1(C)CCC(=O)N1CCc1ccccc1F (stereo not drawn) ?
hgDAF-12 ag: inactive; ssDAF-12 act: inactive; hcDAF-12 act: inactive; DAX1 StAR inh: inactive; SMARCA2 activ: inactive

How did Nc1[nH]c(C(=O)c2ccc(Br)cc2)c(-c2ccc3ccccc3c2)c1C(=O)NCCc1c[nH]c2ccccc12 do in these assays?
hgDAF-12 ag: inactive; ssDAF-12 act: inactive; hcDAF-12 act: inactive; DAX1 StAR inh: inactive; SMARCA2 activ: inactive

Results for Cc1ccc(-c2[nH]c3ccccc3c2SCCN)cc1 ?
hgDAF-12 ag: inactive; ssDAF-12 act: 1.2; hcDAF-12 act: 6.0; DAX1 StAR inh: inactive; SMARCA2 activ: inactive

High-throughput results as filed in PubChem BioAssay.
